Measurements published in PubChem BioAssay (NCATS).
Records with an inconclusive call do not appear. The source made the active and inactive calls. Unless noted, the call rests on the fitted dose curve; in most records, active means well fitted curve in either direction with a large enough effect (not every such curve was filed as active); inconclusive means small, poorly fitted or top-dose-only effect, or another doubt; inactive means flat fitted curve, though single readings scatter.

Legend:
[1] = biological target: Lysosomal acid glucosylceramidase (Homo sapiens) (UniProt P04062); assay: Glucocerebrosidase-p2 (AID 348; in the data active means potency below about 10 µM; further: potency means the concentration at half of the fitted maximal effect); settings: purified GBA, blue fluorogenic substrate, 40 min
Summary of the method: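 Compounds titrated from 0.6 nM upwards against 0.2 nM enzyme in pH 5.9 citric acid/KH2PO4, taurocholate, tween-20; blue fluorogenic substrate 80 uM, 40 min room temperature, stopped and read Ex 365/Em 440 for AC50.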

[2] = AP1 Signaling Pathway (AID 357); settings: ME-180 AP-1-bla reporter, EGF-induced, beta-lactamase ratio, 5 h; at 7.69 µM (top of the series) unless noted;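 further: ME-180 reporter cells stimulated with EGF at its EC50 level; on the % scale 0 is the no-effect control and ±100 the full control effect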
Summary of the method: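 In this screen, ME-180 cells in Opti-MEM with 0.5% dialyzed FBS received EC50 EGF and compound titrations for 5 h. AP-1 reporter beta-lactamase was detected via CCF4 ratio, giving AC50 for positive and negative modulators.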

[3] = biological target: Glucocorticoid receptor (Homo sapiens) (UniProt P04150); assay: GR-GFP Redistribution (AID 450;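 active means compounds whose dose series gives a full or clear partial fitted curve of increased nuclear translocation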; further: potency means the concentration at half of the fitted maximal effect); settings: U2OS GR-GFP nuclear translocation, laser cytometry, 2 h
[4] = biological target: Glucocorticoid receptor (Homo sapiens) (UniProt P04150); assay: GR-EFC Redistribution (AID 451; calls by dose curve; further: potency means the concentration at half of the fitted maximal effect); settings: CHO-K1 GR-EFC translocation, beta-gal luminescence, 2 h
Summary of the method: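 CHO-K1 cells stably expressing nuclear-localized β-gal enzyme acceptor and GR fused C-terminally to the enzyme donor fragment; ligand-driven nuclear translocation restores β-gal by complementation. Compounds titrated up to 46 uM final, 2 h at 37 °C; luminescence read.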

[5] = biological target: Mitogen-activated protein kinase 10 (Mus musculus) (UniProt Q61831); assay: JNK3 AlphaScreen Assay (AID 530); settings: JNK3 lysate, c-Jun phosphorylation; series mostly up to 11.4 µM;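 further: kinase came from lysate of stimulated human HepG2 cells; signal reports phosphorylation of biotinylated GST-cJun 1-79 at Ser73 with 10 µM ATP; on the % scale 0 is the no-effect control and ±100 the full control effect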
Summary of the method: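 Inhibitors reduce antibody binding to phosphorylated biotin-cJun, lowering AlphaScreen luminescence. Lysates from HepG2 cells pre-activated by IL-1beta plus TNF-alpha supplied JNK3; compounds were titrated.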

[6] = biological target: 3',5'-cyclic-AMP phosphodiesterase 4B (Homo sapiens) (UniProt Q07343); assay: qHTS Assay for Inhibitors of PDE-IV (AID 607; active means well fitted activation curve with a large enough effect in the main read-out, with a control signal flat, not every such curve was filed as active; further: % of control where 0% means no effect); settings: HEK293 ACTOne CNG channel cells, membrane potential fluorescence; series mostly up to 22.9 µM
Summary of the method: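 HEK293 ACTOne cells with CNG channel (1000/well), endogenous PDE4; membrane potential dye, compounds up to 22.9 uM final. Fluorescence Ex 535/Em 590; RO 20-1724 (100 uM final) as reference.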

[7] = Stat Signaling Pathway (AID 446); settings: ME-180 SIE beta-lactamase reporter, IL-6 stimulated, 5 h; at 7.69 µM (top of the series) unless noted;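 further: ME-180 cervical cancer cells given 40 pM IL-6 alongside compound; SIE-controlled beta-lactamase reporter measured as 460/530 nm FRET emission ratio; on the % scale 0 is the no-effect control and ±100 the full control effect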
Summary of the method: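 ME-180 cells carrying a SIE-driven beta-lactamase reporter are stimulated with 40 pM IL-6 for 5 h at 37C in the presence of compound. The 460/530 nm FRET substrate ratio is read after 2.5 h at RT. Data are normalised to 300 pM IL-6 and to 125 nM JAK inhibitor controls.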

[8] = qHTS Assay for Identification of Small Molecule Agonists for Hypoxia Response Element Signaling Pathway (AID 914; active means well fitted activation curve with a large enough effect in the signal ratio, with a control signal flat, not every such curve was filed as active; the % refers to the signal ratio; further: % of control where 0% means no effect); settings: ME-180 (cervical carcinoma) HRE-bla reporter, beta-lactamase ratio, CoCl2, 17 h; activation: hits give high values
Summary of the method: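 Positive modulation of EC50 CoCl2-induced hypoxia response element signaling is measured in ME-180 cells with a beta-lactamase reporter. Compounds are titrated, incubation runs 17 hours, and %Activity derives from the blue/green ratio.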

[9] = biological target: Cytochrome P450 2C9 (Homo sapiens) (UniProt P11712); assay: qHTS Assay for Inhibitors and Substrates of Cytochrome P450 2C9 (AID 883; active means well fitted inhibition curve with a large enough effect; further: on the % scale 0 is the no-effect control and ±100 the full control effect; nearly all actives have a fitted effect of over 60% in size); settings: recombinant CYP2C9, luciferin-H luminescence, 60 min; series mostly up to 11.4 µM
Summary of the method: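 CYP2C9 deoxyluciferin hydroxylation, 37C, 60 min with NADPH regeneration; 10nM enzyme, 100uM Luciferin-H (KM). Glo detection reagent stopped reaction; luminescence normalized to sulphaphenazole (57uM) full inhibition.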

[10] = biological target: Cytochrome P450 3A4 (Homo sapiens) (UniProt P08684); assay: qHTS Assay for Inhibitors and Substrates of Cytochrome P450 3A4 (AID 884; active means well fitted inhibition curve with a large enough effect; further: on the % scale 0 is the no-effect control and ±100 the full control effect; nearly all actives have a fitted effect of over 50% in size); settings: recombinant CYP3A4, Luciferin-PPXE luminescence; series mostly up to 57.1 µM
Summary of the method: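 20 nM human CYP3A4 with 25 uM Luciferin-PPXE (at KM) in 200 mM KPO4, preincubated 10 min with compound; NADPH regeneration started a 60 min RT reaction. Luciferin detected by luminescence, normalized to 57 uM ketoconazole as full inhibition.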

[11] = biological target: Cytochrome P450 2D6 (Homo sapiens) (UniProt P10635); assay: qHTS Assay for Inhibitors and Substrates of Cytochrome P450 2D6 (AID 891; active means well fitted inhibition curve with a large enough effect;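 further: luciferin methyl ether substrate demethylated by CYP2D6 with NADPH regeneration; on the % scale 0 is the no-effect control and ±100 the full control effect; nearly all actives have a fitted effect of over 60% in size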); settings: recombinant CYP2D6, luciferin-ME EGE luminescence; series mostly up to 11.4 µM
Summary of the method: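 Human CYP2D6 (5 nM) with 30 uM Luciferin-ME EGE (at Km) in 100 mM KPO4, compound preincubated 10 min, then NADPH regeneration system for 60 min at room temperature. Luciferin read by luminescence; normalized to 1.43 uM quinidine.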

[12] = biological target: Cytochrome P450 2C19 (Homo sapiens) (UniProt P33261); assay: qHTS Assay for Inhibitors and Substrates of Cytochrome P450 2C19 (AID 899; active means well fitted inhibition curve with a large enough effect; further: on the % scale 0 is the no-effect control and ±100 the full control effect; nearly all actives have a fitted effect of over 60% in size); settings: recombinant CYP2C19, luciferin-H EGE luminescence; series mostly up to 11.4 µM
Summary of the method: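 In 50mM KPO4, the reaction held 5nM enzyme and KM-level (10uM) Luciferin-H EGE; it ran 60 min at 37C after NADPH regeneration and a 10 min compound preincubation. Luminescence values were scaled to 57uM ketoconazole as complete inhibition.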

Glucocorticoid receptor (Homo sapiens), sequence (P04150 whole entry, looked up, the tested form may be a part): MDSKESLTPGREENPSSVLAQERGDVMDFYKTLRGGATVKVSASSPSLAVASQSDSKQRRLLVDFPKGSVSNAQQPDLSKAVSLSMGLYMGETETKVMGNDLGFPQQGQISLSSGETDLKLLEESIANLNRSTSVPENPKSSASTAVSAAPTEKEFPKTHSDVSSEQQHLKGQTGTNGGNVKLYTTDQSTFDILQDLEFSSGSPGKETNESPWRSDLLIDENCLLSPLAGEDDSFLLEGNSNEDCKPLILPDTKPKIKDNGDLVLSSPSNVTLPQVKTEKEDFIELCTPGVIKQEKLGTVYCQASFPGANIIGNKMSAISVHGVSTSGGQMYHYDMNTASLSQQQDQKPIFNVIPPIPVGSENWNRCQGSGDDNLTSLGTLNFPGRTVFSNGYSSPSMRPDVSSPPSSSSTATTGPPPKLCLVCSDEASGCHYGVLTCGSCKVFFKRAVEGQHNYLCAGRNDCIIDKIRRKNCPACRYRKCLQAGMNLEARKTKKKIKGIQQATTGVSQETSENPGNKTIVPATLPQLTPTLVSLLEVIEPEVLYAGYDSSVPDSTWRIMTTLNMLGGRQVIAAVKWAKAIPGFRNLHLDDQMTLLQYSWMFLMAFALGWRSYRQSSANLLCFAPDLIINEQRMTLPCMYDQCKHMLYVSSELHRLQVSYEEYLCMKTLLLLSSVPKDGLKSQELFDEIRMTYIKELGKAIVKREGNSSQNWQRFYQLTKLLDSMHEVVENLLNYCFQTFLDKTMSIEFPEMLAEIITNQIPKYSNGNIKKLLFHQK
3',5'-cyclic-AMP phosphodiesterase 4B (Homo sapiens), sequence (Q07343 whole entry, looked up): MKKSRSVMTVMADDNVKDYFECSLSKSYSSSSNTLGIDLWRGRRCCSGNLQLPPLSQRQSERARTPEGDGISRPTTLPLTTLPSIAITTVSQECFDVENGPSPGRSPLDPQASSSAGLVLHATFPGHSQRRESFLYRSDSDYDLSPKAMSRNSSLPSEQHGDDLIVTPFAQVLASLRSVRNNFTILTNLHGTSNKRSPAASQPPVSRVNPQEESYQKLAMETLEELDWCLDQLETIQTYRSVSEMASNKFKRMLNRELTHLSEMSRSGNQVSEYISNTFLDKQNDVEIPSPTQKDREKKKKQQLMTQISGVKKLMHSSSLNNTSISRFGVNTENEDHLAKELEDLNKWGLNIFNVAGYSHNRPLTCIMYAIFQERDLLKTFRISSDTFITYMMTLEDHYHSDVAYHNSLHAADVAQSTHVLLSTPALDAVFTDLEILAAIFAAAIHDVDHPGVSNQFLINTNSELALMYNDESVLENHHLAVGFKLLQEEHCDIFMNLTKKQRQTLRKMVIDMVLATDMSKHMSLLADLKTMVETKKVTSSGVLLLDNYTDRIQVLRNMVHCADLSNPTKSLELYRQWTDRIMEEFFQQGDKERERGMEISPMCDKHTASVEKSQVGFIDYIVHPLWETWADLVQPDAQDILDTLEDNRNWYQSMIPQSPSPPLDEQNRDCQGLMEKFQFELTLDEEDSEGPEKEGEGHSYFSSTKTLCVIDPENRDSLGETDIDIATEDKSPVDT
Lysosomal acid glucosylceramidase (Homo sapiens), sequence (P04062 whole entry, looked up): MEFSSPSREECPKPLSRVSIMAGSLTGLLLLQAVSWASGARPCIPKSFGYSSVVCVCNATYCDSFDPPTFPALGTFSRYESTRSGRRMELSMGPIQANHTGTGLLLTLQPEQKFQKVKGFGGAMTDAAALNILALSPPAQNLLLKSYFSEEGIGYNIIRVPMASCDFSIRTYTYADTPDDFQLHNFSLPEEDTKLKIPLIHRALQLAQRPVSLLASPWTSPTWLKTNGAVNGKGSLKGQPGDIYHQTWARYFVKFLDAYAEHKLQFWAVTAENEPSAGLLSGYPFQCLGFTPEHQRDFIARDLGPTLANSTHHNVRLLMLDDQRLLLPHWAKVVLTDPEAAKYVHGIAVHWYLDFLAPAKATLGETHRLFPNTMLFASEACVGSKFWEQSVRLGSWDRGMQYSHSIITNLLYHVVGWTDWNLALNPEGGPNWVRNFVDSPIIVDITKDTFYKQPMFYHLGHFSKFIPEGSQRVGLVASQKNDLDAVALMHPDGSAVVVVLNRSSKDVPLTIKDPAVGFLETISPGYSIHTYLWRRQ
Cytochrome P450 2D6 (Homo sapiens), sequence (P10635 whole entry, looked up): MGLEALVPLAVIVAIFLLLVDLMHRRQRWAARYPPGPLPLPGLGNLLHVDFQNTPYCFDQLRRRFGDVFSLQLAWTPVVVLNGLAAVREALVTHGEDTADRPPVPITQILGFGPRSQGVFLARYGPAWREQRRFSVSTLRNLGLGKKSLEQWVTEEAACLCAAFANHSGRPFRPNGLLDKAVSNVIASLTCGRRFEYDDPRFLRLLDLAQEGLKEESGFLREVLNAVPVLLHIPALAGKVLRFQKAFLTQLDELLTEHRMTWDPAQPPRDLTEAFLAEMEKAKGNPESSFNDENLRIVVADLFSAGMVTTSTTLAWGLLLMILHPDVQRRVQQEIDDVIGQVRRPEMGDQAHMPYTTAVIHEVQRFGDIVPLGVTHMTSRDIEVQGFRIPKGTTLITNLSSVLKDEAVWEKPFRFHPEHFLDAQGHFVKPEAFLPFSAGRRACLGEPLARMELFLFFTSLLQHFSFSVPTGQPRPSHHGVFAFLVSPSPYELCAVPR
Cytochrome P450 3A4 (Homo sapiens), sequence (P08684 whole entry, looked up): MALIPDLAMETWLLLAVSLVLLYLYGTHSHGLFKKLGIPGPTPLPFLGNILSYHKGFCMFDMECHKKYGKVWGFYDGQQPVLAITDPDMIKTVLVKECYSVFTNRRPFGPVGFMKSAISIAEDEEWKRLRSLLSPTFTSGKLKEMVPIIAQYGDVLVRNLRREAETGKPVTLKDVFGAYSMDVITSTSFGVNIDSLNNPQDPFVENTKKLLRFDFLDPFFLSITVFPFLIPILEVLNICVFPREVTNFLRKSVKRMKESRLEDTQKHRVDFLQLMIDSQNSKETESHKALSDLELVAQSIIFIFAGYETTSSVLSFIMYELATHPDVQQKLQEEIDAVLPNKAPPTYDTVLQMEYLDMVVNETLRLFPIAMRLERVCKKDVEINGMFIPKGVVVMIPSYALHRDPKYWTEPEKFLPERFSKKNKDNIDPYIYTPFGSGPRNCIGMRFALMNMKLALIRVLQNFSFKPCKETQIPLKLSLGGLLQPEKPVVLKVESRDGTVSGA
Cytochrome P450 2C19 (Homo sapiens), sequence (P33261 whole entry, looked up): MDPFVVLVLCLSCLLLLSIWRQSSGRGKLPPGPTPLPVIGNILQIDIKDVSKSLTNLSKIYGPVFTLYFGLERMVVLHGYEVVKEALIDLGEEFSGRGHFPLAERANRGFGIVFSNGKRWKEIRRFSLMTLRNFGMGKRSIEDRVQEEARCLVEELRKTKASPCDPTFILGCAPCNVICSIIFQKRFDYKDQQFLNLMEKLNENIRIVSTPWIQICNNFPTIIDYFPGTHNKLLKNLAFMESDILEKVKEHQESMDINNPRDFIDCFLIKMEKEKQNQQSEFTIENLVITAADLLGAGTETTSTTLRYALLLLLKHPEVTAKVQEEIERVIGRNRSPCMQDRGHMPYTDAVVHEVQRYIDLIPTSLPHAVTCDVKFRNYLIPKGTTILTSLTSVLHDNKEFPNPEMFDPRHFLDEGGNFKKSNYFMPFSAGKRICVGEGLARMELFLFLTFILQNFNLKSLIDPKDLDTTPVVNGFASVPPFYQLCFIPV
Cytochrome P450 2C9 (Homo sapiens), sequence (P11712 whole entry, looked up): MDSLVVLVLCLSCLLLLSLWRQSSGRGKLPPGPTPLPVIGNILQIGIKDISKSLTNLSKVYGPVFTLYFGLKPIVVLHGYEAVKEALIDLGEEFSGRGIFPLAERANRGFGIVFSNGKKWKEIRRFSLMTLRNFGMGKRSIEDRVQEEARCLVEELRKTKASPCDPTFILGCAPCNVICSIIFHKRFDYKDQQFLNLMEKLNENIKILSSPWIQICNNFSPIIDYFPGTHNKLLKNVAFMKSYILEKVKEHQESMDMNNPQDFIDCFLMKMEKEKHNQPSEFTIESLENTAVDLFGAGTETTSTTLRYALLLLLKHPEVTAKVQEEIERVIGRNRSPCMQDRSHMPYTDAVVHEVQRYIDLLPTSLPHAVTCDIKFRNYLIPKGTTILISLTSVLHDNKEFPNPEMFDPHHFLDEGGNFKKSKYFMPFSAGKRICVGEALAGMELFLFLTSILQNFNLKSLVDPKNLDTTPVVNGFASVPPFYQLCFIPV

CC1(C)COCN1COC1CCCCC1
inactive: Potency [1] > 11.4 µM | activity change, negative = inhibition [2] -2.54% | Potency [3] > 46 µM | Potency [4] > 9.22 µM | Potency [5] | Potency [6]

CN(C)CC[C@@H](C(=O)C(C)(C)C)c1ccccn1
inactive: Potency [1] > 11.4 µM | activity change, negative = inhibition [2] 2.04% | activity, negative = inhibition [7] 1.4% | Potency [3] > 46 µM | Potency [4] > 9.22 µM | Potency [5] | Potency [6]

c1ccc2c(c1)-c1ccccc1C2N1CC2CCC(CC2)C1
inactive: Potency [1] > 11.4 µM | activity change, negative = inhibition [2] 22.5% | activity, negative = inhibition [7] 17.6% | Potency [3] > 46 µM | Potency [4] > 9.22 µM | Potency [6]

O=C(O)C/C=C\CC(=O)O
inactive: Potency [1] > 11.4 µM | activity change, negative = inhibition [2] -4.27% | activity, negative = inhibition [7] 1.96% | Potency [3] > 46 µM | Potency [4] > 9.22 µM | Potency [5] | Potency [6]

Cn1cnc([N+](=O)[O-])c1Sc1nc(N)nc2c1ncn2[C@H]1C[C@H](O)[C@@H](CO)O1
inactive: Potency [1] > 11.4 µM | activity change, negative = inhibition [2] -4.23% | activity, negative = inhibition [7] 0.176% | Potency [3] > 46 µM | Potency [4] > 9.22 µM | Potency [5] | Potency [6]

Clc1ccc(CSCc2ccc(Cl)cc2Cl)c(Cl)c1
inactive: Potency [1] > 11.4 µM | activity change, negative = inhibition [2] -7.04% | activity, negative = inhibition [7] 1.58% | Potency [3] > 46 µM | Potency [4] > 9.22 µM | Potency [5] | Potency [6]

c1cc(CSc2ncnc3nc[nH]c23)ccn1
inactive: Potency [1] > 11.4 µM | activity change, negative = inhibition [2] 10.4% | activity, negative = inhibition [7] -2.3% | Potency [3] > 46 µM | Potency [5] | Potency [6] | activation [8] -3.44%

COc1ccc(CC[N@+]2(C)COc3cc4oc(=O)cc(C)c4cc3C2)cc1OC
inactive: Potency [1] 11 µM | activity change, negative = inhibition [2] 10.2% | activity, negative = inhibition [7] 5.96% | Potency [3] > 46 µM | Potency [4] > 9.22 µM | Potency [6]

O=C1CSC(=S)N1/N=C\c1ccc(Cl)c([N+](=O)[O-])c1
inactive: Potency [1] > 11.4 µM | activity change, negative = inhibition [2] 1.11% | activity, negative = inhibition [7] 1.79% | Potency [3] > 46 µM | Potency [4] > 9.22 µM | Potency [5] | Potency [6]

O=C(O)C(=Cc1ccc(-c2ccccc2)cc1)C(=O)O
inactive: Potency [1] > 11.4 µM | activity change, negative = inhibition [2] -9.3% | activity, negative = inhibition [7] -12.1% | Potency [3] > 46 µM | Potency [4] > 9.22 µM | Potency [5] | Potency [6] | Potency [9] | activity change, negative = inhibition [10] -41.1% [at 11.4 µM] | Potency [11] | Potency [12]
